The record followed here is PubChem BioAssay (Tox21).

Values joined by “and” are separate entries in the source; they are usually repeats but may differ in a detail not shown here. Equal values may be shown once. Unmarked numbers belong to inactive results. Inconclusive results are not listed. Some structures have more than one record in an assay (separate samples or runs), and their calls can disagree. Active and inactive are the calls of the source. Unless noted, calls follow the shape of the dose curve; as a rule, active = well fitted curve in the direction sought with a large enough effect in the repeat runs; inconclusive = weak or mixed curves; inactive = no such curve, though single readings can be large; an effect the other way counts as inactive or inconclusive.

Experiment [1] is described as follows: qHTS assay to identify small molecule agonists of the hypoxia (HIF-1) signaling pathway - cell viability counter screen (AID 1224844; calls by dose curve; also: nearly all actives have a fitted effect of over 50% in size; also: potency is read from the fitted curve at half-maximal effect). The essentials: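 Tox21 10K compounds were added to HRE-bla ME-180 cells (0.5% dialyzed FBS) and incubated 17 hrs at 37C; ATP-based CellTiter-Glo luminescence then reported cell viability in the same wells.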
A short description of experiment [2]: qHTS assay to identify small molecule agonists of H2AX (AID 1224845; active = well fitted activation curve with a large enough effect in the signal ratio in the repeat runs, not every such curve was filed as active; the % refers to the signal ratio). Put shortly: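 Wild-type CHO-K1 cells, plated overnight, exposed 3hr at 37C to 15 concentrations (0.76% DMSO final). Lysed, then HTRF anti-pH2AX (S139) cryptate and anti-H2AX-d2 antibodies, 24 hr room temperature; 665/620 nm emission read.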
Experiment [3] is described as follows: qHTS assay to identify small molecule agonists of H2AX - cell viability counter screen (AID 1224847; calls by dose curve; also: top concentration of the series differs between compounds; nearly all actives have a fitted effect of over 30% in size). The essentials:
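Wild-type CHO-K1 cells (10% FBS medium) were plated overnight at 37C, exposed to compounds at 15 concentrations for 3 hr at 37C (0.76% DMSO final), and viability was read as CellTiter-Glo luminescence after 30 min at room temperature.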

Experiment [4] in a line: qHTS RealTime-Glo MT Cell Viability Assay in HepG2 cells - 24 hour (AID 1224867). Also: nearly all actives have a fitted effect of over 50% in size. The essentials:
(§1)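 Cells + NanoLuc/prosubstrate dispensed (600 cells/well) → 5 h at 37 C/5% CO2 → compounds in DMSO transferred → 40 h incubation at 37 C, luminescence read at 0, 8, 16, 24, 32, 40 h.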

Experiment [5] in a line: qHTS RealTime-Glo MT Cell Viability Assay in HEK293 cells - 32 hour (AID 1224868). Also: nearly all actives have a fitted effect of over 50% in size. Also: potency is read from the fitted curve at half-maximal effect. Put shortly:
(§2)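 Tox21 10K qHTS, HEK293, 600 cells/well, RealTime-Glo reagent co-dispensed with cells; 5 h preincubation, compound by pintool, 37 C, luminescence at 0–40 h.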

A short description of experiment [6]: A CellTox Green Cytotoxicity Assay to monitor cytotoxicity in HEK293 cells - 0 hour (AID 1224869). Also: nearly all actives have a fitted effect of over 50% in size. Put shortly: (§3)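 Cytotoxicity was tracked continuously in HEK293 cells by a DNA-binding dye excluded from viable cells. Compounds were transferred in DMSO 5 h after seeding; fluorescence was recorded at intervals up to 40 h.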
Experiment [7] in a line: qHTS RealTime-Glo MT Cell Viability Assay in HepG2 cells - 40 hour (AID 1224870). Also: nearly all actives have a fitted effect of over 50% in size. The essentials: (§4)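 HepG2 cells (600/well) mixed with RealTime-Glo MT reagent, settled 5 h at 37 C/5% CO2 before compound addition. Nonlytic NanoLuc luminescence from viable-cell prosubstrate reduction read repeatedly during 40 h treatment at 37 C.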
A short description of experiment [8]: A CellTox Green Cytotoxicity Assay to monitor cytotoxicity in HEK293 cells - 40 hour (AID 1224871). Also: nearly all actives have a fitted effect of over 45% in size. The essentials:
as §3

Experiment [9] in a line: qHTS RealTime-Glo MT Cell Viability Assay in HEK293 cells - 16 hour (AID 1224872). The essentials:
as §2

Experiment [10] in a line: qHTS RealTime-Glo MT Cell Viability Assay in HepG2 cells - 8 hour (AID 1224873). Also: nearly all actives have a fitted effect of over 55% in size. The essentials: as §4
The nature of experiment [11]: qHTS RealTime-Glo MT Cell Viability Assay in HEK293 cells - 40 hour (AID 1224874). Also: nearly all actives have a fitted effect of over 50% in size. Also: potency is read from the fitted curve at half-maximal effect. Particulars: RealTime-Glo luminescence; max response: hits give low values. The essentials:
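Nonlytic bioluminescent viability monitoring. HEK293 at 600 cells/well with reagent; 5 h settle; compound transfer by pintool; plates held at 37 C and read at set time points.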

A short description of experiment [12]: A CellTox Green Cytotoxicity Assay to monitor cytotoxicity in HEK293 cells - 24 hour (AID 1224875). Also: nearly all actives have a fitted effect of over 45% in size. The essentials: as §3
Experiment [13] is described as follows: qHTS RealTime-Glo MT Cell Viability Assay in HepG2 cells - 32 hour (AID 1224877). Also: nearly all actives have a fitted effect of over 55% in size. The essentials:
as §1

Experiment [14] is described as follows: A CellTox Green Cytotoxicity Assay to monitor cytotoxicity in HepG2 cells - 40 hour (AID 1224879). Also: nearly all actives have a fitted effect of over 40% in size. Also: potency is read from the fitted curve at half-maximal effect. Put shortly:
(§5)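 Real-time, homogeneous cytotoxicity readout: dead-cell DNA staining by CellTox Green in HepG2 monolayers, fluorescence measured at timed intervals up to 40 h of continuous compound exposure.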

Experiment [15] concerns the target Thyrotropin receptor (Homo sapiens) (UniProt P16473). The experiment is described as follows: qHTS assay to identify small molecule agonists of the thyroid stimulating hormone receptor (TSHR) signaling pathway (AID 1224843; calls by dose curve; also: nearly all actives have a fitted effect of over 45% in size). The essentials: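 TSHR-HEK293 cells in agonist mode, 30 min room-temperature step, then cAMP measured by competitive HTRF (cAMP-d2 with anti-cAMP cryptate) after 1 h at room temperature. Tested at 15 concentrations in triplicate.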

Experiment [16] in a line: A CellTox Green Cytotoxicity Assay to monitor cytotoxicity in HepG2 cells - 16 hour (AID 1224876). Also: nearly all actives have a fitted effect of over 45% in size. The essentials: as §5
Experiment [17] in a line: A CellTox Green Cytotoxicity Assay to monitor cytotoxicity in HepG2 cells - 24 hour (AID 1224878). Also: nearly all actives have a fitted effect of over 45% in size. Also: potency is read from the fitted curve at half-maximal effect. Put shortly: as §5
Experiment [18] in a line: qHTS assay to identify small molecule agonists of the hypoxia (HIF-1) signaling pathway (AID 1224846; active = well fitted activation curve with a large enough effect in the signal ratio in the repeat runs, not every such curve was filed as active; the % refers to the signal ratio). The essentials:
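Steps: seed ME-180 HRE-bla cells (2,000/well, 0.5% dialyzed FBS); incubate 5 hrs at 37C; pin-transfer compounds or DMSO; incubate 17 hrs; add LiveBLAzer B/G substrate CCF4-AM; measure reporter activation by FRET.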

A short description of experiment [19]: qHTS assay to identify small molecule antagonists of the estrogen related receptor (ERR) signaling pathway from Tox21 library (AID 1224848). Also: nearly all actives have a fitted effect of over 50% in size. The essentials:
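ERR reporter cell line (from NTP) seeded 2,000 cells/well, rested 6 h at 37 C/5% CO2, then pin-dosed with compounds in DMSO. After 18 h at 37 C, ONE-Glo added; luminescence read after 30 min at room temperature.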

Experiment [20] is described as follows: qHTS assay to identify small molecule agonists of the estrogen related receptor (ERR) signaling pathway from Tox21 library (AID 1224849; calls by dose curve; also: nearly all actives have a fitted effect of over 15% in size). To be noted: ERR reporter cell line, ONE-Glo luciferase, 18 h. Put shortly: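 Agonist signal is luciferase luminescence from an ERR reporter cell line treated 18 h at 37 C with DMSO-dissolved compounds, read 30 min after ONE-Glo addition at room temperature.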
% is scaled to controls: 0 for no effect and ±100 for the full control effect.

Chain of Thyrotropin receptor (Homo sapiens) (P16473 whole entry, looked up): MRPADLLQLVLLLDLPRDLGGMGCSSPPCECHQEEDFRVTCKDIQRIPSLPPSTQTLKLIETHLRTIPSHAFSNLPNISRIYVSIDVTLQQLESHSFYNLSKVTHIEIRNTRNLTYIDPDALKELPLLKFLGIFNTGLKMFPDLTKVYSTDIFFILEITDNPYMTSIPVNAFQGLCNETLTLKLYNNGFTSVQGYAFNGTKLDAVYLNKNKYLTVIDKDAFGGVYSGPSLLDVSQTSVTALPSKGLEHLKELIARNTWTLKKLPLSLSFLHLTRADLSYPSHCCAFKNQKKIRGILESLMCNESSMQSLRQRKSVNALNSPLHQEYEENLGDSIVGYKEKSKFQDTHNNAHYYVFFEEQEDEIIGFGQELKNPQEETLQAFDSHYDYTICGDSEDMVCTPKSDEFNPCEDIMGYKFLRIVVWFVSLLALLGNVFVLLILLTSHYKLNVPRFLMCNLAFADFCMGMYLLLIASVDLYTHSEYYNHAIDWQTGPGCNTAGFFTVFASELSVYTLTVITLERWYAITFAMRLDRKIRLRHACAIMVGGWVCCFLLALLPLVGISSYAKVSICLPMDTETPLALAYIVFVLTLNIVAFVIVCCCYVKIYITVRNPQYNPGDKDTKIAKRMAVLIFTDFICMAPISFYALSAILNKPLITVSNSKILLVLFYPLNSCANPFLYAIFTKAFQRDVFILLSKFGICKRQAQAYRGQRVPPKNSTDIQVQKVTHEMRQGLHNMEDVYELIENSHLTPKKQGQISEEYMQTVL

For `Cc1cnc(NC(=O)C2=C(O)c3ccccc3S(=O)(=O)N2C)s1`, the Potency entry in experiment [1], in [2], in [3], in [5], in experiment [6] and in experiment [8] was “inactive” throughout. Moreover, the Potency result in [9], in [12] and in experiment [14] was “inactive” each time. The compound was called inactive in experiment [4], in experiment [7], in [10] and in experiment [13]. In addition, in experiment [11], the max response was 6.82% and -5.33% and 4.88%.
Turning to `CCc1cc(C(N)=S)ccn1`, the Potency result in experiment [15], in experiment [1], in experiment [2], in experiment [3], in [5] and in experiment [6] was “inactive” in each case. In addition, the Potency entry in [8], in experiment [9], in [12], in [16] and in [14] was “inactive” in each case. The compound was classed as inactive in [4], in [7], in experiment [10] and in experiment [13]. In addition, in experiment [11], the max response was 1.51% and 1.72% and 1.47%.
As to `CC(=O)Oc1ccccc1C(=O)O`, the Potency entry in [15], in experiment [1], in experiment [2], in experiment [5], in [6] and in experiment [8] was “inactive” in each case. The Potency result in experiment [9], in [12], in [17] and in [14] was “inactive” in each case. Also, the compound was classed as inactive in [4], in experiment [7], in experiment [10] and in [13]. Also, the max response in experiment [11] is -0.0178% and 14.7% and 2.62%.
Regarding `Nc1ccc(N=Nc2ccccc2)c(N)n1`, the Potency entry in [15], in [1], in [3], in experiment [6], in experiment [8] and in experiment [12] was “inactive” in each case. Also, the outcome in experiment [4], in [7], in [10] and in experiment [13] was inactive. In addition, the Potency is 43.9 µM (active) and 24.5 µM (active) in [5]; 24.7 µM (active) and 24.5 µM (active) in experiment [11]; 34.9 µM (active) and 17.4 µM (active) in experiment [17]; 34.9 µM (active) and 17.4 µM (active) and 26.8 µM (active) in experiment [14].
Consider `CC1=C(/C=C/C(C)=C/C=C/C(C)=C/C(=O)O)C(C)(C)CCC1`, for which the Potency in [1] is 49 µM (active). Besides, the Potency entry in [2], in experiment [5], in [6], in experiment [8], in experiment [9] and in [12] was “inactive” each time. For the same compound, the Potency entry in [16], in experiment [17] and in experiment [14] was “inactive” throughout. Besides, the compound was called inactive in [4], in experiment [7], in experiment [10] and in experiment [13]. Further, the max response in experiment [11] was -20% and -18.8% and -12.7%.
As for `CC(C)CC(C)CC(O)CC(C)C` (centres undefined), the Potency entry in [1], in [2], in [19], in [5], in [6] and in experiment [8] was “inactive” throughout. In addition, the Potency result in experiment [9], in [12], in experiment [16] and in experiment [14] was “inactive” each time. Moreover, the result in [18], in experiment [4], in [7], in [10] and in experiment [13] was inactive. For the same compound, in [20] (at 92.4 µM (top of the series)), the activity change, positive = activation was 3.18% and 4.59%. Also, the max response in experiment [11] was -0.631% and 5.18%.
Consider `CN/C(=C\[N+](=O)[O-])NCCSCc1ccc(CN(C)C)o1`, for which the Potency result in [15], in [1], in experiment [2], in [5], in [6] and in experiment [8] was “inactive” throughout. The Potency entry in experiment [9], in experiment [12], in experiment [16], in experiment [17] and in [14] was “inactive” each time. The compound was called inactive in [4], in [7], in experiment [10] and in [13]. Besides, the max response in experiment [11] was 4.86% and 0.756%.
With `CCn1cc(C(=O)O)c(=O)c2ccc(C)nc21`, the Potency entry in [15], in [1], in experiment [2], in experiment [5], in experiment [6] and in [8] was “inactive” each time. In addition, the Potency result in experiment [9], in experiment [12], in experiment [16] and in experiment [14] was “inactive” each time. Besides, the outcome in [4], in experiment [7], in experiment [10] and in experiment [13] was inactive. Further, the max response in [11] was 3.61% and -3.49% and 2.76%.
Regarding `NC(=O)N1c2ccccc2C=Cc2ccccc21`, the Potency entry in [1], in experiment [2], in experiment [3], in experiment [5], in experiment [6] and in experiment [8] was “inactive” each time. In addition, the Potency entry in experiment [9], in experiment [12], in experiment [16], in [17] and in [14] was “inactive” in each case. Further, the compound was called inactive in experiment [18], in experiment [4], in experiment [7], in experiment [10] and in [13]. The Potency in [11] was 34.5 µM (active). The max response in experiment [11] is -19.3% and 0.148%.
Turning to `NC(=O)NO`, the Potency entry in experiment [15], in [1], in experiment [2], in experiment [5], in [6] and in experiment [8] was “inactive” each time. Also, the Potency entry in experiment [9], in experiment [12], in [16], in experiment [17] and in [14] was “inactive” each time. Moreover, the result in experiment [4], in experiment [7], in experiment [10] and in [13] was inactive. In addition, in experiment [11], the max response is 19.8% and 1.62%.
`O=C(O)CCCCC1CCSS1` (centres undefined): the Potency entry in experiment [15], in experiment [1], in experiment [2], in experiment [19], in experiment [5] and in experiment [6] was “inactive” in each case. In addition, the Potency entry in experiment [8], in [9], in experiment [12], in [16] and in experiment [14] was “inactive” throughout. The activity change, positive = activation in [20] (at 42.5 µM (top of the series)) was 4.75%; in experiment [20] (at 92.4 µM (top of the series)), -0.498% and 6.05%. Further, the result in [4], in experiment [7], in [10] and in [13] was inactive. Further, the max response in experiment [11] was 9.73% and 12.3% and 7.95%.
